These results are taken from PubChem BioAssay (NCATS).

Molecules are shown by their SMILES. Records with an inconclusive call do not appear. A call without a number means that no potency is given here. Active and inactive are the calls of the source. Calls follow the shape of the dose curve; as a rule, active = well fitted inhibition curve with a large enough effect; inconclusive = small, poorly fitted or top-dose-only effect; inactive = flat fitted curve, though single readings scatter.
Potency is read from the fitted curve at half-maximal effect.

The target in this assay is Phospholipid hydroperoxide glutathione peroxidase GPX4 (Homo sapiens) (UniProt P36969). As to the kind of experiment: Primary qHTS Assay for Inhibitors of Recombinant Selenoprotein Glutathione Peroxidase 4 (GPX4) (AID 1845192). Also: nearly all actives have a fitted effect of over 65% in size. The conditions noted are these: recombinant GPX4, GR-coupled NADPH fluorescence, 15 min; series mostly up to 50 µM. From the text: Assay Provider: Elias S.J. Arner MD PhD.
Sequence of Phospholipid hydroperoxide glutathione peroxidase GPX4 (Homo sapiens) (P36969 whole entry, looked up): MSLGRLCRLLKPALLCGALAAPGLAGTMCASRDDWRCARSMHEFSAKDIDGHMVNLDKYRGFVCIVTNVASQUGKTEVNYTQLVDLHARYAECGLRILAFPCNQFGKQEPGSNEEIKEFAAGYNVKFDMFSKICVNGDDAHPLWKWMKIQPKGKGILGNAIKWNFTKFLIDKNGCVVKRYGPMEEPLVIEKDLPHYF
Department of Medical Biochemistry and Biophysics
Karolinska Institutet, Solna, Stockholm, Sweden
Selenoprotein glutathione peroxidases (GPX), like the ubiquitously expressed GPX1 and the ferroptosis modulator GPX4, enact their antioxidant activities by reducing hydroperoxides using glutathione. […] GPX1 and GPX4 inhibitors have thus shown promise as anti-cancer agents. Existing inhibitors are often promiscuous, or modulate GPX activity only indirectly, so novel direct inhibitors identified through screening against GPX1 and GPX4 could be valuable. Here, we developed optimized glutathione reductase (GR)-coupled GPX assays for the biochemical high-throughput screen (HTS) of almost 12,000 compounds with known mechanisms of action. Initial hits were triaged using a GR counter-screen, assessed for isoform specificity using a separate GPX2 assay, and were assessed for general selenocysteine-targeting activity using a thioredoxin reductase (TXNRD1) assay. With this suite of assays, we identified novel GPX1/GPX2- and GPX4-specific inhibitors and can here present a validated pipeline for future discovery research for selenoprotein-targeting agents.
SEQUENCE No. (e.g., 1, 2, 3, etc.); […] (e.g., Cells, Incubation, Reagent, etc.); VALUE; DESCRIPTION.
1; Reagent 1; 3 uL; 333.33 nM GPx4 enzyme or no enzyme control in 1536-well, black, solid Greiner assay plate.
2; Compound; 25 nL; Kalypsis pin tool (Wako USA) equipped with a 1536-well pin head.
3; Incubation; 30 min; room temperature.
4; Reagent 2; 1 uL; 500 nM GR, 5 mM GSH, 2.5 mM NADPH solution
5; Reagent 3; 1 uL; 2.5 mM CHP in 50% EtOH.
6; Detection; Fluorescence; ViewLux microplate reader, excitation 340 nm and emission 450 nm.
7; Incubation; 15 min; room temperature.
8; Detection; Fluorescence; ViewLux microplate reader, excitation 340 nm and emission 450 nm.
NOTES (numbers refer to Sequence numbers above)
1. 3 µL of 333.33 nM GPX4 and 0.016% BSA in assay buffer (50 mM Tris-HCl, 2 mM EDTA (pH 7.5), 150 mM NaCl) was added to columns 3-48 of 1536-well plates using a BioRAPTR Flying Reagent Dispenser (Let's Go Robotics (LGR), Carlsbad, CA). A no-enzyme control (0.01% BSA in TES assay buffer) was added to columns 1-2.
2. 25 nL, library and DMSO controls were added to each well with a pin tool (Kalypsys).
3. The assay plates were incubated for 30 minutes at room temperature.
4. 1 µL of master mix (500 nM glutathione reductase (GR), 5 mM reduced glutathione (GSH), 2.5 mM NADPH in assay buffer) was added.
5. 1 µL of cumene hydroperoxide (CHP) ([2.5 mM] in 50% EtOH) was then added within 5 minutes to initiate the reaction. Final concentrations were: 200 nM GPX4, 1 mM GSH, 0.5 mM CHP, 0.5 mM NADPH, 100 nM GR, 0.01% BSA.
6. Initial fluorescence readout (t=0) at 340/450 nm was measured using a ViewLux multimodal detector (PerkinElmer, Waltham, MA).
8. Endpoint fluorescence readout (t=15) at 340/450 nm was measured 15 min after room temperature incubation.
(In general: Quantitative high-throughput screening tests each substance at several concentrations.)
On to `CCN(CC)Cc1nccn1-c1ccc([N+](=O)[O-])cc1C(=O)c1ccccc1Cl`, for which the Potency result is “inactive”.

`C#C[C@]1(O)C=C[C@H]2[C@@H]3CCC4=CC(=O)CC[C@@H]4[C@H]3CC[C@@]21CC`: the Potency result is “inactive”.

`CCCCCCCCC(=O)NCc1ccc(O)c(OC)c1`: the Potency entry was “inactive”.

On to `CC[C@H]1C[C@H]2[C@@H]3CCC4=CC(=O)CC[C@@H]4[C@H]3CC[C@]2(C)[C@H]1O`, for which the Potency result was “inactive”.

Regarding `C#C[C@]1(O)CC[C@H]2[C@@H]3CCC4=CC(=O)CCC4=C3C=C[C@@]21CC`, the Potency is 10 µM (active).

On to `Cc1ccc([N+](=O)[O-])[c]2c1[O][Hg]2`, for which the Potency entry was “inactive”.

Take `C[C@@H]1O[C@@H](O[C@@H]2C=C3CC[C@@H]4[C@H](CC[C@]5(C)[C@@H](c6ccc(=O)oc6)CC[C@]45O)[C@@]3(C)CC2)[C@H](O)[C@H](O)[C@H]1O`: the Potency entry is “inactive”.

Take `Clc1ccc(CO/N=C(\Cn2ccnc2)c2ccc(Cl)cc2Cl)c(Cl)c1`: the Potency entry is “inactive”.

In the case of `CC1=C2[C@H]3OC(=O)[C@@H](C)[C@@H]3CC[C@@]2(C)C=CC1=O`, the Potency result is “inactive”.

For `Clc1ccc(C(OCCN2CCCCC2)c2ccccc2)cc1` (stereo not given), the Potency entry is “inactive”.

In the case of `CNC(=O)Oc1cccc2ccccc12`, the Potency result is “inactive”.

As for `NC(=O)OCCCc1ccccc1`, the Potency result was “inactive”.

Take `CC(C)[N+](C)(CCC(C(N)=O)(c1ccccc1)c1ccccc1)C(C)C`: the Potency entry was “inactive”.

For `Cc1nnc2n1-c1sc(CCC(=O)N3CCOCC3)cc1C(c1ccccc1Cl)=NC2`, the Potency entry is “inactive”.

For `Oc1ccc([C@H]2CNCc3c2ccc(O)c3O)cc1O`, the Potency entry was “inactive”.

Take `CC(C)(O)C(Cl)(Cl)Cl`: the Potency entry is “inactive”.

As to `Cc1ccc(N=CN(C)C=Nc2ccc(C)cc2C)c(C)c1`, the Potency result is “inactive”.

In the case of `Nc1ccccc1C(=O)OCC(O)CO` (stereo not given), the Potency entry was “inactive”.

Take `c1ccc2c(c1)Sc1ccccc1N2CC1CN2CCC1CC2` (stereo not given): the Potency result was “inactive”.

For the compound `CCOC(=O)NC(C)(C)Cc1ccc(Cl)cc1`, the Potency result was “inactive”.

On to `COP(=O)(OC)C(O)C(Cl)(Cl)Cl` (stereo not given), for which the Potency result was “inactive”.

As to `O=C(O)Cc1ccccc1`, the Potency entry is “inactive”.

In the case of `O=C(O)c1nn(Cc2ccc(Cl)cc2Cl)c2ccccc12`, the Potency result is “inactive”.

Consider `CCC(=O)C(CCN(C)C)(c1ccccc1)c1ccccc1`, for which the Potency result was “inactive”.

On to `CCCOC(=O)Cc1ccc(OCC(=O)N(CC)CC)c(OC)c1`, for which the Potency entry was “inactive”.

Take `CC#C[C@]1(O)CC[C@H]2[C@@H]3C[C@H](C)C4=CC(=O)CC[C@]4(C)[C@H]3CC[C@@]21C`: the Potency entry was “inactive”.

Regarding `Cc1cccc(Cc2cnc[nH]2)c1C`, the Potency entry is “inactive”.

Regarding `CCCCC1C(=O)NC(=O)N(C2CCCCC2)C1=O` (stereo not given), the Potency entry is “inactive”.

As to `COc1ccc(CN2CCNCC2)c(OC)c1OC`, the Potency entry was “inactive”.

On to `CCCCCCCCCCCC[N+](C)(C)CCOc1ccccc1`, for which the Potency entry is “inactive”.

In the case of `CC(Cc1ccccc1)NCc1ccccc1Cl` (stereo not given), the Potency entry is “inactive”.

For the compound `O=C(CCCN1CCC(n2c(=O)[nH]c3ccccc32)CC1)c1ccc(F)cc1`, the Potency entry was “inactive”.

For `CN1C2CCC(C)(C)C1CC(OC(=O)C(O)(c1cccs1)c1cccs1)C2` (stereo not given), the Potency entry is “inactive”.

On to `CC1COC2(c3ccccc3Cl)c3cc(Cl)ccc3NC(=O)CN12` (stereo not given), for which the Potency entry is “inactive”.

With `O=c1n(Cl)c(=O)n(Cl)c(=O)n1Cl`, the Potency entry was “inactive”.

On to `CCOC(=O)C1(c2ccccc2)CCN(CCc2ccc(N)cc2)CC1`, for which the Potency result was “inactive”.

`C[N+]1(C)[C@@H]2CC[C@H]1CC(OC(=O)C(CO)c1ccccc1)C2` (stereo not given in full): the Potency result is “inactive”.

With `N#Cc1nn(-c2c(Cl)cc(C(F)(F)F)cc2Cl)c(N)c1S(=O)C(F)(F)F` (stereo not given), the Potency entry was “inactive”.

`O=C(NC(=O)c1c(F)cccc1F)Nc1cc(Cl)c(OC(F)(F)C(F)C(F)(F)F)cc1Cl` (stereo not given): the Potency entry is “inactive”.

With `CCOC(=O)c1cncn1C(C)c1ccccc1` (stereo not given), the Potency result is “inactive”.
